Here are results for seven compounds from PubChem BioAssay (Tox21).

Values joined by “and” are separate entries in the source; they are usually repeats but may differ in a detail not shown here. Identical values can stand only once. Values without a mark were called inactive. Inconclusive results are not listed. Active and inactive are the calls of the source. Unless noted, calls come from the whole dose curve; as a rule, active = well fitted curve in the direction sought with a large enough effect in the repeat runs; inconclusive = weak or mixed curves; inactive = no such curve, though single readings can be large; an effect the other way counts as inactive or inconclusive.

Experiment [1] in a line: A CellTox Green Cytotoxicity Assay to monitor cytotoxicity in HepG2 cells - 0 hour (AID 1224882). Note: nearly all actives have a fitted effect of over 35% in size. The method, boiled down:
(§1)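 Continuous culture of HepG2 cells with a membrane-impermeant DNA dye; rising fluorescence marks dead cells. Compound exposure lasted up to 40 h at 37 C, with reads every 8 h from 0 h.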

Experiment [2] in a line: A CellTox Green Cytotoxicity Assay to monitor cytotoxicity in HepG2 cells - 32 hour (AID 1224883). Note: nearly all actives have a fitted effect of over 50% in size. Note: potency is the fitted concentration of half-maximal effect. In a few lines: as §1
Experiment [3] is described as follows: A CellTox Green Cytotoxicity Assay to monitor cytotoxicity in HEK293 cells - 8 hour (AID 1224884). Note: nearly all actives have a fitted effect of over 35% in size. Note: potency is the fitted concentration of half-maximal effect. In a few lines: (§2)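 Each value comes from one timepoint of a single continuous run in which HEK293 cells with CellTox Green were exposed to compound for up to 40 h at 37 C, dye fluorescence rising with cell death.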
Experiment [4] is described as follows: qHTS RealTime-Glo MT Cell Viability Assay in HepG2 cells - 16 hour (AID 1224885). Note: nearly all actives have a fitted effect of over 50% in size. Note: potency is the fitted concentration of half-maximal effect. In a few lines: (§3)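 Luminescence read-out: viable HepG2 cells reduce a prosubstrate to a NanoLuc substrate, giving a signal proportional to live cell number. Reads taken at 0, 8, 16, 24, 32 and 40 h of compound exposure at 37 C.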
(In general: Quantitative high-throughput screening tests each substance at several concentrations.)

Experiment [5] can be described thus: qHTS RealTime-Glo MT Cell Viability Assay in HEK293 cells - 24 hour (AID 1224886). Note: nearly all actives have a fitted effect of over 50% in size. Note: potency is the fitted concentration of half-maximal effect. The method, boiled down: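 Nonlytic real-time viability readout: viable cells convert prosubstrate to NanoLuc substrate, giving luminescence proportional to live cell number. HEK293, 600 cells/well, compound added after 5 h, continuous culture at 37 C.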
Experiment [6] can be described thus: qHTS RealTime-Glo MT Cell Viability Assay in HEK293 cells - 8 hour (AID 1224887). Note: nearly all actives have a fitted effect of over 50% in size. Note: potency is the fitted concentration of half-maximal effect. In a few lines: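 qHTS format; HEK293 cells with NanoLuc/prosubstrate reagent, 37 C/5% CO2 for 5 h pre-dosing; compounds 23 nL in DMSO; luminescence at each time point reflects viable cells.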
Experiment [7] in a line: A CellTox Green Cytotoxicity Assay to monitor cytotoxicity in HEK293 cells - 16 hour (AID 1224888). Note: nearly all actives have a fitted effect of over 35% in size. Note: potency is the fitted concentration of half-maximal effect. The method, boiled down: as §2
The nature of experiment [8]: A CellTox Green Cytotoxicity Assay to monitor cytotoxicity in HepG2 cells - 8 hour (AID 1224890). Note: nearly all actives have a fitted effect of over 45% in size. Note: potency is the fitted concentration of half-maximal effect. In a few lines: as §1
Experiment [9] is described as follows: qHTS assay to identify small molecule antagonists of the estrogen receptor alpha (ER-alpha) signaling pathway using the BG1 cell line in the presence of 0.1 nM 17-beta-estradiol - cell viability counter screen (AID 1259241). Note: nearly all actives have a fitted effect of over 40% in size. The method, boiled down: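 Cytotoxicity counter-screen: live-cell protease activity measured by fluorescence (30 min reagent step) in the same wells. Cells were VM7Luc4E2 with endogenous ER-alpha and ERE-driven luciferase, treated 22 hr at 37C alongside 0.1 nM 17beta-estradiol final.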

Experiment [10] can be described thus: qHTS assay to identify small molecule antagonists of the androgen receptor (AR) signaling pathway using the MDA cell line in the presence of 0.5 nM R1881 - cell viability counter screen (AID 1259242). Note: nearly all actives have a fitted effect of over 45% in size. Note: potency is the fitted concentration of half-maximal effect. In a few lines: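 Fluorescence from CellTiter-Fluor, which reports protease activity of live cells, was read 30 min after reagent addition to MDA-kb2 cells that had been incubated 16 hr with compound and 0.5 nM R1881.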

In experiment [11] the target is Androgen receptor (Homo sapiens) (UniProt P10275). The experiment in a line: qHTS assay to identify small molecule antagonists of the androgen receptor (AR) signaling pathway using the MDA cell line in the presence of 0.5 nM R1881 (AID 1259243). Note: nearly all actives have a fitted effect of over 50% in size. The method, boiled down: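 Inhibition of R1881 (0.5 nM final) induced reporter signal was measured in human MDA-kb2 cells; note the MMTV promoter also responds to GR. Exposure lasted 16 hr at 37C.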

Experiment [12] has as its target Estrogen receptor (Homo sapiens) (UniProt P03372). In words: qHTS assay to identify small molecule antagonists of the estrogen receptor alpha (ER-alpha) signaling pathway using the BG1 cell line in the presence of 0.1 nM 17-beta-estradiol (AID 1259244). Note: nearly all actives have a fitted effect of over 50% in size. Note: potency is the fitted concentration of half-maximal effect. The method, boiled down:
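Quantitative high-throughput screen in VM7Luc4E2 cells: compound plus 0.1 nM E2 (final), 22 h, 37C, 5% CO2; ONE-Glo added, 30 min room temperature, luminescence measured.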

Experiment [13] in a line: qHTS assay to identify small molecule HDAC inhibitors (AID 1259364). Note: top concentration of the series differs between compounds; nearly all actives have a fitted effect of over 45% in size. In a few lines: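 Endogenous HDAC class I/II activity was measured in wild-type HCT-116 cells by HDAC-Glo luminescence after 2 h compound treatment.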
Experiment [14] can be described thus: qHTS assay to identify small molecule HDAC inhibitors - cell viability counter screen (AID 1259365). The method, boiled down:
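CellTiter-Glo luminescence (30 min, room temperature) reported viability after a 2 h compound exposure at 37 C. Cells: wild-type HCT-116, 1,500 per well, seeded the night before.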

Experiment [15] in a line: qHTS assay to identify small molecule antagonists of the sonic hedgehog signaling (Shh) pathway - cell viability counter screen (AID 1259367). Note: nearly all actives have a fitted effect of over 55% in size. The method, boiled down: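 Using CellTiter-Fluor, viability of Gli1-Luc reporter 3T3 cells is read by fluorescence in the wells used for the Shh luciferase assay. Treatment lasts 23 hr with conditioned medium, then reagent 1 hr at 37C.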

Experiment [16] can be described thus: qHTS assay to identify small molecule agonists of the sonic hedgehog signaling (Shh) pathway (AID 1259368; calls by dose curve;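 note: NIH/3T3-derived 3T3Gli1-Luc cells carrying a stable Gli1-driven firefly luciferase reporter; series mostly up to about 92 µM; nearly all actives have a fitted effect of over 15% in size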). The method, boiled down: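 Luminescent signal was taken as a measure of Gli1-controlled luciferase expression in stably transfected NIH/3T3-derived cells that had been treated for 24 hr with compounds delivered in DMSO.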
Experiment [17] can be described thus: qHTS assay to identify small molecule antagonists of the sonic hedgehog signaling (Shh) pathway (AID 1259369; calls by dose curve; note: nearly all actives have a fitted effect of over 45% in size; note: potency is the fitted concentration of half-maximal effect). In a few lines:
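Screening used 3T3Gli1-Luc cells at 2,000 per well, compounds delivered in DMSO, and conditioned medium as agonist stimulus; plates incubated 24hr at 37 C and 5% CO2 before a 30min luciferase step.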

Experiment [18] can be described thus: qHTS RealTime-Glo MT Cell Viability Assay in HepG2 cells - 0 hour (AID 1224889). Note: nearly all actives have a fitted effect of over 50% in size. In a few lines: as §3
Experiment [19] is described as follows: qHTS assay to identify small molecule agonists of the sonic hedgehog signaling (Shh) pathway - cell viability counter screen (AID 1259366). Note: nearly all actives have a fitted effect of over 50% in size. Note: potency is the fitted concentration of half-maximal effect. The method, boiled down: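 Cytotoxicity counter screen: CellTiter-Fluor reagent added after 23 h compound exposure, then 1 h at 37C and fluorescence read. Cells were 3T3 Gli1-Luc, seeded 2,000 per well and dosed 4 h post-plating.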

Experiment [20] in a line: qHTS assay to identify small molecule phospholipidosis (PLD) inducers (AID 1259344; active = well fitted curve in the direction sought with a large enough effect; an effect the other way counts as inactive or inconclusive). In a few lines:
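Fluorescent phospholipid staining (LipidTOX Red) measured by automated microscopy in fixed HepG2 cells after 24 h treatment; nuclei counterstained with Hoechst 33342; amiodarone as reference inducer.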

Chain of Estrogen receptor (Homo sapiens) (P03372 whole entry, looked up): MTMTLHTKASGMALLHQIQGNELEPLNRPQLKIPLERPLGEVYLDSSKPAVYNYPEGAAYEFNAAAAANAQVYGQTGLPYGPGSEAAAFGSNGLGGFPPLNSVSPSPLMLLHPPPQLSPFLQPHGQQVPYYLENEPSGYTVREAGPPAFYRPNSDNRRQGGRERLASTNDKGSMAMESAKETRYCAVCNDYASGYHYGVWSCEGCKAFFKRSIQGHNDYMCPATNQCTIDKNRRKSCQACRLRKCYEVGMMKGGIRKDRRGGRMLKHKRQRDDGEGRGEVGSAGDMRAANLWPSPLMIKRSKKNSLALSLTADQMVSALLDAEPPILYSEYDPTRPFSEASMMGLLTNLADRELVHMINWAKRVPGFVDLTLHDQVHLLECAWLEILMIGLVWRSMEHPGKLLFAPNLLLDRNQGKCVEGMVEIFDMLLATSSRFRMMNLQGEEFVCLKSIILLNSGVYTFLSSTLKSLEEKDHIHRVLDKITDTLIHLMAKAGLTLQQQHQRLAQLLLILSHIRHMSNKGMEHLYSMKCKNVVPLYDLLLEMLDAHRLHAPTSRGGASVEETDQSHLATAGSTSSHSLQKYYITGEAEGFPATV
Chain of Androgen receptor (Homo sapiens) (P10275 whole entry, looked up): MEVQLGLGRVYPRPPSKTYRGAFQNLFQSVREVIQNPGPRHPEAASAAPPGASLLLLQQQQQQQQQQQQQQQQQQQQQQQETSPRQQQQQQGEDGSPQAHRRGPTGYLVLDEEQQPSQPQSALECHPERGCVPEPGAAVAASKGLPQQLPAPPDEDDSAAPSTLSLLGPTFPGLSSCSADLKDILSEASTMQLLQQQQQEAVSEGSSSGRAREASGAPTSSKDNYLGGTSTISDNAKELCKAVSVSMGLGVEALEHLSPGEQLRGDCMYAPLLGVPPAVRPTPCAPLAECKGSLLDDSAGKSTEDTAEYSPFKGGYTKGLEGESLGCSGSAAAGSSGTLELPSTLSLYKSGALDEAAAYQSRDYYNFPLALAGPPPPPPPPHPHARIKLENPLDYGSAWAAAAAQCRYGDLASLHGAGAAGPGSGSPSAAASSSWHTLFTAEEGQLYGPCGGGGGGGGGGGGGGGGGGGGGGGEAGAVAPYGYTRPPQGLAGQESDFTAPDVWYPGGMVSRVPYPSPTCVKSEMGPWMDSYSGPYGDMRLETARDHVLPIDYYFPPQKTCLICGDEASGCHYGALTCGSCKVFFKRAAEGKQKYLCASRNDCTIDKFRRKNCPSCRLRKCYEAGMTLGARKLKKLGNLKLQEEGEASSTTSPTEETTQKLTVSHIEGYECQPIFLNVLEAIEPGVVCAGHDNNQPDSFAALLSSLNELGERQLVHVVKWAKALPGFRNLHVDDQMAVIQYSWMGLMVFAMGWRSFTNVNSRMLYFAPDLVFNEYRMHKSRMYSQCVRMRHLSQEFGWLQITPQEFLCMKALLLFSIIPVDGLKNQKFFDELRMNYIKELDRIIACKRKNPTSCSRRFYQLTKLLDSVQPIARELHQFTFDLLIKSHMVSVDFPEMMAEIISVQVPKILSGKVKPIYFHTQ

As to `CN(C)Cc1ccccc1O`, the Potency result in experiment [1], in experiment [2], in [3], in [4], in experiment [5] and in [6] was “inactive” in each case. The Potency result in [7], in experiment [8], in experiment [9], in experiment [10], in [11] and in [12] was “inactive” throughout. Further, the Potency result in experiment [13], in experiment [14], in [15], in experiment [16] and in experiment [17] was “inactive” throughout.
`O=C(O)c1ccc2cc(C(=O)O)ccc2c1`: the Potency result in experiment [1], in [2], in experiment [3], in experiment [4], in experiment [5] and in experiment [6] was “inactive” in each case. Besides, the Potency result in experiment [7], in experiment [18], in [8], in experiment [9], in experiment [10] and in experiment [12] was “inactive” each time. Further, the Potency entry in [14], in experiment [19], in experiment [16] and in [17] was “inactive” in each case.
`Cc1nc(-c2ccc(Cl)cc2)oc1COC(C)(C)C(=O)O`: the Potency entry in experiment [1], in experiment [2], in [3], in experiment [4], in experiment [5] and in [6] was “inactive” each time. The Potency entry in experiment [7], in experiment [18], in experiment [8], in experiment [9], in experiment [10] and in experiment [20] was “inactive” in each case. Moreover, the Potency result in experiment [14], in experiment [19], in [15], in [16] and in experiment [17] was “inactive” in each case.
For `CCCCCCCCCCCCCC[N+](C)(C)Cc1ccccc1`, the Potency result in [1], in experiment [9], in experiment [20], in experiment [13], in [14] and in [16] was “inactive” in each case. The Potency in experiment [2] was 35.2 µM (active) and 15.1 µM (active) and 14.1 mM (active); in experiment [3] it was 55.8 µM (active) and 21.3 µM (active) and 20 mM (active); in [4], 49.7 µM (active) and 21.3 µM (active) and 17.8 mM (active); in experiment [5] it was 5.58 µM (active) and 6.74 µM (active) and 5.01 mM (active); in [6], 49.7 µM (active) and 20 mM (active); in experiment [7], 44.3 µM (active) and 23.9 µM (active) and 20 mM (active). Further, the Potency in [8] is 26.8 µM (active) and 20 mM (active); in experiment [10] it was 49.3 µM (active); in experiment [12], 27.7 µM (active) and 15.8 mM (active); in experiment [19], 24.7 µM (active); in experiment [17], 349 nM (active) and 422 nM (active).
As for `O=[N+]([O-])c1ccc(F)c(Cl)c1`, the Potency entry in experiment [1], in experiment [2], in experiment [3], in experiment [4], in experiment [5] and in experiment [6] was “inactive” throughout. The Potency result in experiment [7], in experiment [18], in experiment [8], in experiment [9], in [10] and in [13] was “inactive” throughout. Moreover, the Potency result in experiment [14], in experiment [19], in experiment [16] and in [17] was “inactive” throughout.
Consider `Cc1cc(-n2nc3ccc(Cl)cc3n2)c(O)c(C(C)(C)C)c1`, for which the Potency entry in [1], in experiment [2], in experiment [3], in experiment [4], in experiment [5] and in experiment [6] was “inactive” in each case. In addition, the Potency result in [7], in experiment [18], in experiment [8], in experiment [9], in [10] and in experiment [20] was “inactive” throughout. In addition, the Potency result in experiment [13], in [14], in experiment [19], in [16] and in [17] was “inactive” in each case.
Consider `COc1cc(C)ccc1O`, for which the Potency entry in [1], in experiment [2], in experiment [3], in [4], in experiment [5] and in experiment [6] was “inactive” throughout. For the same compound, the Potency result in experiment [7], in [8], in experiment [9], in experiment [10], in experiment [12] and in experiment [13] was “inactive” each time. The Potency entry in experiment [14], in experiment [19], in experiment [15], in experiment [16] and in [17] was “inactive” in each case.
